Hits are enriched below; roughly 19% of the tested compounds scored in any of these assays.
IL1B secr inh = qHTS for Inhibitors of Inflammasome Signaling: IL-1-beta AlphaLISA Primary Screen; THP-1 LPS/ATP IL-1B secretion, AlphaLISA, 16 h; active compounds read low; activity change, % at 57.5 µM; 360,000 tested, 4.7% active; in the data active = activity change below about -50%; inconclusive = mostly about -30% to -49%
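Secreted IL-1B measured by AlphaLISA bead assay after 16 h compound exposure of THP-1 cells; compounds (final up to 57.5 uM) added 1 h before LPS (250 ng/mL) and ATP (1.25 mM) stimulation; lower signal means less secretion.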
ELG1 repair inh = qHTS screen for small molecules that inhibit ELG1-dependent DNA repair in human embryonic kidney (HEK293T) cells expressing luciferase-tagged ELG1; HEK293T ELG1-luciferase reporter, luminescence, 16 h; DNA damage induced by 5-fluorouridine; AID 504467, 2011; Potency, µM (series often up to 46.1 µM), for the others: at the top dose activity change, negative = inhibition, usual class: inhibitors; 330,000 tested, 2.3% active; note: potency is the fitted concentration of half-maximal effect; nearly all actives have a fitted effect of over 55% in size
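DMSO vehicle served as the neutral condition. Each well held 2,000 cells given 5-fluorouridine plus compound; after 16 hr at 37 °C/5% CO2, ONE-Glo was added and luciferase measured 30 min later.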
Giardia killer = Small Molecules that selectively kill Giardia lamblia: qHTS; Giardia lamblia trophozoite viability; activity change, % at 7.66 µM, hits read low; 340,000 tested, 0.15% active; in the data active = activity change below about -80%; inconclusive = between about -30% and that limit;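 note: parasites exposed to compound for two days anaerobically before the ATP read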
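Killing of trophozoites was scored by loss of ATP luminescence after a 48 hrs anaerobic exposure to compounds at 37 deg C, using 100 cells per well.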
DT40 TDP1 no CPT = qHTS for Inhibitors of human tyrosyl-DNA phosphodiesterase 1 (TDP1): qHTS in cells in absence of CPT | DT40 Tdp1-/- hTDP1 cells, no CPT, ATP luminescence, 48 h | Potency, µM (highest dose often 46.2 µM), inactives show top-dose activity change, negative = growth inhibition, usual class: inhibitors | AID 686978, 2013 | 420,000 tested, 15% active; note: potency is the fitted concentration of half-maximal effect; nearly all actives have a fitted effect of over 55% in size
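Growth of hTDP1-complemented DT40 Tdp1-knockout cells is measured by ATP luminescence after at least 48 hr compound exposure at 37 °C, with DMSO substituting for the 20 nM CPT used in the parallel screen.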
TDP1 block = qHTS Assay for Inhibitors of Tyrosyl-DNA Phosphodiesterase (TDP1); 350,000 tested, 0.28% active; Potency, µM (titrated, usually from 130 µM), for inactives: at the top dose activity change, negative = inhibition, actives largely listed as inhibitors; AID 485290, 2010; recombinant TDP1, AlphaScreen DNA substrate cleavage; note: potency is the fitted concentration of half-maximal effect; nearly all actives have a fitted effect of over 40% in size
Target sequence (Q9NUW8 whole entry, looked up): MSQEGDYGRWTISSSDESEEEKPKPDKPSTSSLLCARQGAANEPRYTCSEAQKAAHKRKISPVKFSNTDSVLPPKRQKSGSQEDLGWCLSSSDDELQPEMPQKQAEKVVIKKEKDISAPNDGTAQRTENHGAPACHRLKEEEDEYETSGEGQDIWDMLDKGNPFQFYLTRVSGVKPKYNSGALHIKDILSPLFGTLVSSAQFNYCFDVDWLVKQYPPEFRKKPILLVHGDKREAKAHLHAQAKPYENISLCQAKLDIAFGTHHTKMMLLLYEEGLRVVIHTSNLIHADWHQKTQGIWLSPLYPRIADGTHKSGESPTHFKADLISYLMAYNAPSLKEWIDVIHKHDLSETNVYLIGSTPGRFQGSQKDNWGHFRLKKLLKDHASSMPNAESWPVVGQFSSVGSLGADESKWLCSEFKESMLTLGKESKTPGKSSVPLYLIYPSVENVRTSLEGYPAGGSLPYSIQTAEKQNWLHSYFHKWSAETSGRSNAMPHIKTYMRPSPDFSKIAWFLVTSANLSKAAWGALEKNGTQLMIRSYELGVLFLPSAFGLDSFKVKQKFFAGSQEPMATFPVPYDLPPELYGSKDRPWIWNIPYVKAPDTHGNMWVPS
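AlphaScreen read-out: signal falls as enzyme removes the 3' tyrosine-FITC from a 5'-biotinylated DNA oligo (15 nM, 5 min, RT). Enzyme was E. coli-made recombinant Tdp1 at 1 nM, exposed to compound for 15 min beforehand; beads 10 ug/ml, 10 min.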
TDP1 cell CPT = qHTS for Inhibitors of human tyrosyl-DNA phosphodiesterase 1 (TDP1): qHTS in cells in presence of CPT | chicken DT40 Tdp1-/-;hTDP1 cells + 20 nM CPT, ATP luminescence, 48 h | Potency, µM (titrated, usually from 46.2 µM), without a hit: at the top dose activity change, negative = growth inhibition, most hits filed as inhibitors | 420,000 tested, 12% active; note: potency is the fitted concentration of half-maximal effect; nearly all actives have a fitted effect of over 55% in size
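Chicken DT40 Tdp1-/- cells stably complemented with human TDP1 were seeded at 400 cells/well in medium containing 20 nM camptothecin, exposed to pin-transferred compounds, and grown at 37 °C for at least 48 hr. Viability was read as ATP luminescence.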
* = called active by the depositor; ? = inconclusive; . = not tested or not shown; [ ] = dose if it differs, or a comment. Unless noted, calls come from the whole dose curve; as a rule, active = well fitted curve in the direction sought with a large enough effect; inconclusive = small, poorly fitted or top-dose-only effect, or another doubt; inactive = no such curve, though single readings can be large; an effect the other way counts as inactive or inconclusive. % is set by controls: 0 for no effect and ±100 for the full control effect.

SMILES	IL1B secr inh	ELG1 repair inh	Giardia killer	DT40 TDP1 no CPT	TDP1 block	TDP1 cell CPT
CCN(c1cccc(C)c1)S(=O)(=O)c1cc2c3c(c1)CCN3C(=O)CC2	19	0%	8	15µM*	-8%[0.505 µM]	29µM*
Cn1cccc1/C=C1\SC(=O)N(c2ccc(O)cc2)C1=O	-9	?	-17	?	-1%	-22%
Cc1cc(=O)oc2cc(NC(=O)COc3cccc(C(F)(F)F)c3)ccc12	-22	24%	-9	?	-4%	?
Cc1ccc(S(=O)(=O)CC(=O)Nc2cc(C)on2)cc1	20	-2%	-18	16%	.	0%
Cc1cccc(NC(=O)CSc2cn(CC(=O)N3CCCCCC3)c3ccccc23)c1	.	.	.	-29%	5%	-6%
O=C(Nc1ccc2oc(-c3cc(Br)ccc3Cl)nc2c1)c1ccc2ccccc2c1	.	.	.	12µM*	.	16µM*
CC1=C(C)CS(=O)N(c2ccc(S(N)(=O)=O)cc2)C1 (centres undefined)	-93*	-8%	27	23µM*	0%	13µM*
O=C1c2cc([N+](=O)[O-])ccc2-c2cc(Br)c(N=C(NO)C(F)(F)F)cc21	-101*	.	-9	?	.	-7%
CC1(C(=O)NS(=O)(=O)c2ccc(Cl)s2)CCN1C(=O)c1ccccc1CCc1ccccc1 (centres undefined)	28	.	.	?	.	?
O=C(CCN1CCC(c2cccs2)=N1)c1cccs1	-9	?	3	5.2µM*	6%	5.8µM*
Cc1cccc(Cn2c(Cc3ccccc3)nc3ccccc32)c1	-9	11%	8	?	5%	?
Cc1c(C(=O)N2CCCCC2)c(S(=O)(=O)NCc2ccc(Cl)cc2)c(C)n1C	-19	4%	-21	-12%	5%	?
C=C1CCC2C(C)(C)[C@H](O)CC[C@@]2(C)[C@@H]1COc1cc(=O)oc2ccccc12 (some centres undefined)	-13	?	-9	?	1%	?
COc1ccc(CNCC(O)COc2cccc3c2OC(C)(C)C3)cc1 (centres undefined)	?	9.2µM*	-21	8.2µM*	2%	9.2µM*
CCCCCC(=O)N1C[C@@H](n2cc(COC(=O)c3ccccc3)nn2)[C@H](O)C[C@@H]1c1ccc(C)cc1	24	.	.	-17%	.	-21%
CCOC(=O)c1oc2cccc(OCC(O)CNC(C)C)c2c1C (centres undefined)	-50*	21%	0	?	-2%	21µM*
C(=C\c1ccnc2ccccc12)/c1cc2c3c(c1)CCCN3CCC2	.	.	.	2µM*	.	2.2µM*
CC(=O)Nc1ccc(NC2=Nc3ccccc3N3C2=Nc2c(c(C)nn2-c2ccccc2)C3c2ccccc2)cc1 (centres undefined)	22	2.8µM*	-15	2.3µM*	0%	2.6µM*
COC(=O)[C@]1(C)N[C@H](CN(C)C(=O)c2ccc(C)cc2)[C@@H]2C(=O)N(C)C(=O)[C@@H]21	0	3%	0	16%	-1%	15%
C/C(=N\Nc1nc(C)cc(-c2ccccc2)n1)c1ccccc1	3	?	3	?	.	?
CCc1nn(CCCC(=O)N2CCN(c3cccc(OC)c3)CC2)c(=O)c2cc3occc3n12	.	.	.	-27%	0%	-19%
O=C(N/N=C/c1cccc2cccnc12)c1ccccc1O	228	?	-8	4.1µM*	.	5.2µM*
O=[N+]([O-])c1ccc(Oc2ccc(Oc3ccc(C(F)(F)F)cn3)cc2)nc1	?	?	-12	26µM*	0%	?
Cc1ccc(S(=O)(=O)NCCc2csc3nc(-c4ccccc4F)nn23)cc1C	.	.	.	?	5%	?
CCc1ccccc1-n1cnc2cc(C(=O)NC3CCCCCC3)ccc21	.	.	.	23µM*	10%	?
SMILES	IL1B secr inh	ELG1 repair inh	Giardia killer	DT40 TDP1 no CPT	TDP1 block	TDP1 cell CPT
COc1cc(-c2noc(C)c2-c2ccc3[nH]ccc3c2)cc(OC)c1OC	57	?	-2	1.8µM*	.	1.5µM*
CC(=O)Nc1ccc(NC(=O)CSc2nnc(C)n2-c2ccccc2)cc1	0	10%	0	17%	.	7%
COC(=O)[C@@]1(Cc2ccc(OC)cc2)[C@@H]2[C@@H](CC(=O)[C@H]2CC(=O)C(=O)N(C)C)CN1C(=O)c1ccccc1	-21	3%	-7	?	-4%	23µM*
O=C(CCl)Nc1cc2[nH]c(=O)[nH]c2cc1Br	-101*	?	2	1.8µM*	-2%	2.1µM*
CCOc1cc(/C=C2\C(=N)N3N=C(S(C)(=O)=O)SC3=NC2=O)ccc1OCCOc1cccc(OC)c1	-9	-7%	-11	13µM*	.	-3%
O=C(N/N=C/c1cccs1)c1n[nH]c2c1CCCC2	-26	?	-8	21µM*	8%	?
COc1ccc(C)cc1NC(=O)C1CCC(CNS(=O)(=O)c2ccc3c(c2)CCCC(=O)N3)CC1 (centres undefined)	.	.	.	4.6µM*	8%	9.2µM*
CCn1c(SCc2nc3ccccc3s2)nc2cc(S(=O)(=O)N3CCOCC3)ccc21	12	.	-5	?	.	29µM*
COc1cccc(/C=N/NC(=O)C(C)Sc2ccccc2)c1 (centres undefined)	43	-1%	-13	-29%	1%	-22%
COc1ccc(OC)c(CCNC(=O)c2c(C)oc3ncn(C)c(=O)c23)c1	.	.	.	-4%	-2%	-22%
NNc1nc(-c2ccccc2)nc2sc3c(c12)CCCC3	-15	?	-5	21µM*	-1%	?
N#Cc1cccc2c1-c1ccccc1/C2=N/NC(N)=S	-58*	-25%	4	18µM*	.	?
Brc1ccccc1CN1CCN(Cc2c[nH]c3ccccc23)CC1	-103*	.	-1	1.5µM*	.	0.52µM*
